In the library only some 6.8% were active in any assay of this set; here they are far more common.
NADH enzymes – inhibitors of enzymes used to reach an NAD/NADH endpoint. coupled PK/LDH NADH assays, four targets. IC50, µM (titrated, usually from 10 µM), for inactives: at the top dose inhibition. actives 0.02% (n = 65,000). AID 774;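 active means single-dose screening hits from any of four coupled enzyme assays that gave an IC50 when retested across doses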;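 further: the DPM-DC format reads NADH fluorescence rather than 340 nm absorbance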
Spn PMK inh – S. pneumoniae PMK inhibition; purified PMK, PK/LDH-coupled NADH absorbance 340 nm; inhibition, % at 10 µM; actives 0.49% (n = 65,000); AID 539;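 active means top-ranked compounds by inhibition in the single 10 µM screen, taking a fixed number of the strongest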;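 further: 0% = full reaction with DMSO carrier and 100% = background rate without enzyme reaction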
Autofluor 339 – intrinsic fluorescence of library compounds, ex339/em460 – biochemical, MLSMR library, data from DPM-DC assay, artefact control, profiling panel; compound autofluorescence, ex339/em460 nm, NADH buffer; active compounds read high; 1 = no-compound wells, NADH background; fluorescence fold increase at 10 µM; actives 5.5% (n = 65,000);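 active means at 10 µM, mean starting fluorescence two-fold or more over control wells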;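 further: signal is the first read of a kinetic run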
Spn MK inh – inhibitors of Streptococcus pneumoniae mevalonate kinase | purified MK, PK/LDH-coupled NADH absorbance 340 nm | inhibition, % at 10 µM | actives 0.48% (n = 65,000);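 active means ranked among the strongest by inhibition in the single 10 µM screen, a fixed top-ranked set picked for dose follow-up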
Abs 340nm – absorbance at 340 nm; compound absorbance at 340 nm, fold over control; fold change at 10 µM; 65,000 tested, under 10 active; AID 708;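 active means at 10 µM dose, initial 340 nm absorbance at least 2 fold that of control wells; inactive means change under 2 fold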;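 further: initial absorbance extrapolated from kinetic A340 decline of NADH oxidation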
DPM-DC inhibit – blocks S. pneumoniae diphosphomevalonate decarboxylase; purified DPM-DC, PK/LDH coupled NADH fluorescence; actives 0.49% (n = 65,000); calls only at 10 µM; AID 556;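 active means the 320 compounds with the highest percent inhibition in the single-dose primary screen, excluding strongly autofluorescent ones, cut at about 32% in these data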;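 further: kinetic rate of NADH fluorescence loss reporting ADP formed by the decarboxylase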
* = called active by the depositor; i = inactive; · = no result given; + = active, no number; [ ] = dose if it differs, or a comment.

SMILES | NADH enzymes | Spn PMK inh | Autofluor 339 | Spn MK inh | Abs 340nm | DPM-DC inhibit
CCCCn1c(=O)c(C(=O)Nc2nc3ccccc3[nH]2)c(O)c2ccccc21 | 10% | 9 | 1.7 | 14 | 1.1 | i
CC(C)(C)n1c(O)c(C=Nc2ccc3c(c2)CCC3)c(=O)[nH]c1=O | 12% | 10 | 2.1* | 0 | 1.1 | i
Cn1c(O)c(C=NC2C(=O)C3(C)CCC2C3(C)C)c(=O)n(C)c1=O (stereo not drawn) | 5% | 7 | 1.1 | 7 | 1 | i
Nc1ccccc1C(=O)OC1CSC1 | 1% | 0 | 1.9 | 6 | 1 | ·
CC(C)CCOC(=O)c1c(N)n(CC2CCCO2)c2nc3ccccc3nc12 (stereo not drawn) | 9% | 10 | 3.9* | 8 | 1.1 | ·
CCOC(=O)c1c(N)n(Cc2ccco2)c2nc3ccccc3nc12 | 8% | 8 | 2.2* | 8 | 1.1 | ·
Cc1ccc(C)c(C2(O)CC(C)N(C)CC2C)c1 (stereo not drawn) | 2% | 8 | 1 | 1 | 1 | i
Cn1c(C(=O)O)c(CC(=O)N2CCN(Cc3ccccc3)CC2)c2ccccc21 | 6% | 10 | 1.1 | 7 | 0.99 | i
CCOc1ccc(-n2c(O)c(C=NCCN3CCNCC3)c(=O)[nH]c2=O)cc1 | 3% | 14 | 1.1 | 0 | 0.99 | i
CC(=O)CC(C)(C)n1c[n+](C)nn1 | 3% | 10 | 1.1 | 0 | 1 | i
CCCC(C)C(=O)NC1CCSC1=O (stereo not drawn) | 0% | 1 | 1.1 | 0 | 1.1 | i
Cc1nc2c(-c3ccccc3)c(C)nn2c(C)c1CCC(=O)N1CCC2(CC1)OCCO2 | 7% | 13 | 1.2 | 8 | 1.1 | i
CN(C)P(=O)(C(Cl)=C(N1CCCCC1)N1CCCCC1)N(C)C | 5% | 8 | 1.1 | 6 | 1 | i
COCC(C)OC(=O)c1c(N)n(Cc2ccco2)c2nc3ccccc3nc12 (stereo not drawn) | 5% | 9 | 2.3* | 1 | 1.1 | ·
O=c1cccc2n1CC1CC2CN(c2ncnc3c2cnn3-c2ccc(Cl)cc2)C1 (stereo not drawn) | 3% | 0 | 1.1 | 8 | 1.1 | i
O=C(c1ccc2nc(-c3ccco3)c(-c3ccco3)nc2c1)N1CCC2(CC1)OCCO2 | 5% | 9 | 1.8 | 12 | 1 | i
Cc1cc(OCC(=O)Nc2c(C)n(C)n(-c3ccccc3)c2=O)c2c3c(c(=O)oc2c1)CCC3 | 7% | 10 | 2.1* | 2 | 1.1 | i
CCOC(=O)c1c(N)n(CCCOC(=O)c2ccco2)c2nc3ccccc3nc12 | 11% | 13 | 4* | 9 | 1.1 | ·
O=C(Cn1ncc2ccsc2c1=O)N1CCC2(CC1)OCCO2 | 1% | 0 | 1.1 | 3 | 1 | i
C(#CCN1CCOCC1)COC/C=C/c1ccccc1 | 2% | 0 | 1.1 | 6 | 1 | i
CCCCn1c(NC(=O)c2ccco2)c(C(=O)OCC)c2nc3ccccc3nc21 | 7% | 10 | 3.8* | 4 | 1.1 | ·
COCCCn1c(N)c(C(=O)OCCOC)c2nc3ccccc3nc21 | 13% | 14 | 3.8* | 11 | 1.1 | ·
Nc1c(C(=O)NCc2ccco2)c2nc3ccccc3nc2n1CCN1CCCCC1 | 3% | 4 | 2.3* | 1 | 1.1 | ·
Nc1c(C(=O)NC2CCCC2)c2nc3ccccc3nc2n1CC1CCCO1 (stereo not drawn) | 11% | 11 | 3.7* | 11 | 1 | ·
O=C(O)C1CN2CCC1CC2 (stereo not drawn) | 7% | 11 | 1.1 | 9 | 1 | i
SMILES | NADH enzymes | Spn PMK inh | Autofluor 339 | Spn MK inh | Abs 340nm | DPM-DC inhibit
CC(=Nc1ccc2c(c1)CCC2)c1c(O)n(C)c(=O)n(C)c1=O | 1% | 3 | 1.1 | 0 | 1.1 | i
CC(C(=O)c1c[nH]c2ccccc12)N1CCc2ccccc2C1 (stereo not drawn) | 4% | 6 | 1.1 | 6 | 1 | i
O=C1C2CCCN2C(c2cccnc2)N1c1nccs1 (stereo not drawn) | 6% | 16 | 1.1 | 1 | 1 | i
COc1ccc(-c2cc(C(F)(F)F)n3nc(C(=O)N4CCC5(CC4)OCCO5)cc3n2)cc1OC | 23% | 9 | 1.6 | 5 | 1.2 | +
CC(C)OCCCNC(=O)c1c(N)n(CC2CCCO2)c2nc3ccccc3nc12 (stereo not drawn) | 1% | 0 | 3* | 0 | 1 | ·
COCCOC(=O)c1c(N)n(Cc2ccc(OC)cc2)c2nc3ccccc3nc12 | 9% | 10 | 3.9* | 8 | 1.1 | ·
Cc1nc2c(c(C)nn2-c2ccccc2)c(C)c1CCC(=O)N1CCC2(CC1)OCCO2 | 4% | 11 | 3.6* | 0 | 0.98 | i
CCCNC(=O)c1c(N)n(CC2CCCO2)c2nc3ccccc3nc12 (stereo not drawn) | 3% | 3 | 3.9* | 3 | 1 | ·
C=Cn1ccnc1P(=S)(c1nccn1C=C)C1CCCCC1 | 5% | 10 | 1.1 | 4 | 1 | i
CCCn1nc2ccccc2c1P(=O)(N1CCOCC1)N1CCOCC1 | 5% | 14 | 1.1 | 2 | 0.98 | i
CCCC(C)C1(CC)C(=O)NC(=Nc2ccc(F)cc2)NC1=O (stereo not drawn) | 4% | 7 | 1.1 | 5 | 1 | i
CC(C)OC(=O)c1c(N)n(CC2CCCO2)c2nc3ccccc3nc12 (stereo not drawn) | 5% | 15 | 3* | 9 | 1 | ·
Nc1c(C(=O)OCC2CCCO2)c2nc3ccccc3nc2n1Cc1cccs1 (stereo not drawn) | 8% | 15 | 2.1* | 0 | 1.1 | ·
CCCOC(=O)COc1cc(C)cc2oc(=O)c3c(c12)CCC3 | 6% | 6 | 2.2* | 5 | 1 | ·
CCCCCCOC(=O)c1ccccc1N | 4% | 4 | 2.1* | 4 | 1.1 | ·
CCOC(=O)c1c(N)n(Cc2ccc(OC)cc2)c2nc3ccccc3nc12 | 5% | 4 | 3.9* | 6 | 1 | ·
